# Tat export inh: E. coli Tat export inhibitors, primary screen, MC4100, TorA-mCherry reporter, fluorescence, single point; inhibition, % at 10 µM; 340,000 tested, 0.036% active;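 active means mean replicate inhibition at least 50% and at least half of replicates individually reaching 50%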;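 further: exported cargo escapes ClpAP degradation while cytoplasmic cargo is degraded and loses fluorescence; 0% = median of neutral control wells and 100% = median of NaSCN control wells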
# phage Ecoli inh: growth loss of phage-infected E. coli, primary screen, RecBCD inhibitor project, absorbance, with phage, HTS. AID 651602, 2012. inhibition, % at 11.9 µM. 360,000 tested, 0.26% active; in the data active means inhibition above about 11%
# E coli growth-1: E. coli V3065 growth inhibition, primary screen, counter-screen for AddAB inhibitor project, absorbance, OD600. AID 449728, 2010. 18 h. inhibition, % at 11.9 µM. 330,000 tested, 0.27% active;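 active means inhibition above the campaign's mean inhibition across all tested compounds plus 3 SD, cut at about 9.9% in these data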;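 further: uninfected addAB+ strain grown without phage in ampicillin broth; 0% = DMSO wells and 100% = ciprofloxacin 0.95 µg/ml wells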
# AddAB inh: growth inhibition of E. coli expressing H. pylori AddAB, primary screen, AddAB inhibitor project, absorbance. 330,000 tested, 0.29% active. inhibition, % at 11.9 µM. AID 435030, 2010; in the data active means inhibition above about 12%;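 further: 0% = vehicle wells of infected cells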
# E coli growth-2: E. coli growth inhibition, primary screen, OD600 | OD600 absorbance (no concentration beside the values) | Escherichia coli growth, 23 h; stronger effect = lower value | 330,000 tested, 0.21% active | AID 1053175, 2014;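 active means OD600 absorbance below the run mean of sample wells minus 3.6 SD, in any replicate, cut at about 0.56 in these data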
# An asterisk follows results filed as active; / = not tested or not shown; ! = a repeat was not active. Most compounds without a hit are left out; they make up all but 0.5% or so of the library.
SMILES,Tat export inh,phage Ecoli inh,E coli growth-1,AddAB inh,E coli growth-2
CCOC(=O)NN=Cc1ccc([N+](=O)[O-])o1,/,/,/,/,0.455*
Nc1nc(Nc2ccccc2)nc2ccccc12,1.0,1.7,-3.1,1.1,0.53*
CCN(CC)S(=O)(=O)c1cccc(NC(=O)CC2CCCC2)c1,24.7,1.1,0.9,1.7,0.702
CC(=O)NC(c1ccccc1)c1cc([N+](=O)[O-])c2cccnc2c1O (stereo unspecified),0.7,-4.7,-4.9,-2.4,0.694
CC(=O)Oc1ccc(C(=O)Cc2ccccn2)c(O)c1,56.0*,3.1,-1.2,3.4,0.654
Cc1ccc(NCC(=O)NN=Cc2ccc(-c3cccc(C(F)(F)F)c3)o2)cc1,/,/,/,/,0.658
Cc1nnc(SCC2=C(C(=O)O)N3C(=O)C(NC(=O)COc4ccccc4)C3SC2)s1 (stereo unspecified),-2.7,3.6,/,/,0.497*
Cc1ccc(NC(=O)C(c2ccccc2)c2ccccc2)nc1,5.6,2.1,1.7,2.5,0.679
O=C(Nc1ccccc1)Nc1ccc2snnc2c1,3.2,5.2,5.2,5.8,0.571
Cc1cccc(NC(=O)c2ccc([N+](=O)[O-])o2)c1C,-6.4,4.4,3.2,2.8,0.702
CCC1C(OC(=O)NCc2ccccc2)CC2CCN3C(=O)CCCC1C23 (stereo unspecified),/,/,/,/,0.698
CN(C)S(=O)(=O)c1cccc(NC(=S)N/N=C/c2ccc(O)c(O)c2O)c1,6.6,10.9*,/,/,/
Cc1ccc2c(c1)N(C)/C(=C/c1cccc[n+]1C)S2,0.4,-0.1,-2.1,1.5,0.527*
Nc1nc2ccccc2n1Cc1ccc(Cl)c(Cl)c1,13.4,-1.7,3.3,3.0,0.439*
COCc1cc(C=NNC(=O)Cc2ccc(Cl)cc2)ccc1OC,/,/,/,/,0.247*
CCCCCN=C(N)NN=Cc1c[nH]c2ccc(OC)cc12,/,/,/,/,0.059*
O=C(Nc1ccc(Cc2ccncc2)cc1)c1ccc([N+](=O)[O-])o1,-3.8,8.6,12.8*,11.7,0.582
COc1ccc2nc(NC(=O)c3ccc([N+](=O)[O-])o3)sc2c1,-13.5,6.7,7.7,11.5,0.484*
CCn1c(C)nc2cc(C(=O)N/N=C/c3ccc(O)c(O)c3O)ccc21,10.2,21.1*,/,/,/
Cc1ccc(S(=O)(=O)N2C(c3cccc(Cl)c3)CC=C(C(=O)O)C2c2ccccc2)cc1 (stereo unspecified),/,/,/,/,0.653
COC(=O)c1sc(SC)c(S(=O)(=O)C(C)C)c1NN=C(C#N)C(=O)c1ccccc1,/,/,/,/,0.64
CCCCCCCNC(=O)C1(CC2CC(c3cccc(Br)c3)=NO2)CCNCC1 (stereo unspecified),17.3,4.2,2.1,0.0,0.0475*
FC(F)(F)c1cccc(Sc2nc(-c3ccccc3)nnc2C(F)(F)F)c1,-0.5,2.5,1.4,4.1,0.713
O=C(NC(=S)NNC(=O)c1cnccn1)c1ccc(F)cc1,5.1,3.0,3.1,5.3,0.405*
O=S(=O)(c1ccccc1)[C@@]1(c2ccc(Br)cc2)CC2ON=C(c3ccccc3)C2C1 (stereo partly specified),/,/,/,/,0.726
SMILES,Tat export inh,phage Ecoli inh,E coli growth-1,AddAB inh,E coli growth-2
O=C(Nc1ccc2c(c1)OCO2)OC1CC2CCCC(=O)N3CCC(C1)C23 (stereo unspecified),/,/,/,/,0.666
Cc1ccc(Nc2nc(N)c3ccccc3n2)cc1Cl,-5.9,1.5,1.4,2.6,0.444*
C=CCNc1ncnc2c1[nH]c1ccccc12,-9.9,6.5,3.1,2.4,0.5*
Cc1ccc(C(C)C)c(OCc2nn(CC(=O)c3ccc(Cl)cc3)c3[n+]2CCCCC3)c1,44.0,3.8,2.6,3.4,0.071*
O=C(O)c1ccc(C=NNC(=S)NC2CCCCC2)cc1,/,/,/,/,0.738
O=C(NCC1CCCO1)c1cccc2c1C(=O)c1ccc(-c3ccc(F)cc3OCc3ccccc3)cc1S2(=O)=O (stereo unspecified),/,/,/,/,0.687
COc1ccc(NS(=O)(=O)c2ccc(N)cc2)nn1,/,/,5.0,8.9,/
CC(O)c1nc2ccccc2n1CC(=O)Nc1ccc2c(c1)OCCO2 (stereo unspecified),-8.5,1.1,0.1,1.7,0.749
O=C(NN=Cc1cccnc1)c1ccc([N+](=O)[O-])cc1Cl,/,/,/,/,0.696
CCOC(=O)c1cccc(NC(=S)N2CCN(c3ncc4c(=O)c(C(=O)O)cn(CC)c4n3)CC2)c1,9.1,4.7,5.7,6.6,0.684
CS(=O)(=O)N(CC(=O)NN=Cc1cc2c(cc1Br)OCO2)c1ccccc1Br,/,/,/,/,0.704
Oc1ccc(C[C@@H]2CNCCN2CCc2cc(C(F)(F)F)cc(C(F)(F)F)c2)cc1,-3.1,2.9,0.2,0.3,/
CN(C)c1ccc(/C=N\NC(=S)SCN2C(=O)C3CCC(C)(C2=O)C3(C)C)cc1 (stereo unspecified),0.7,4.1,14.6*,7.2,/
O=C(NN=Cc1ccc([N+](=O)[O-])o1)C(O)c1ccccc1 (stereo unspecified),/,/,/,/,0.445*
Cc1ccc(C(=O)NN=Cc2ccc([N+](=O)[O-])o2)cn1,/,/,/,/,0.438*
O=[N+]([O-])c1cccc(-c2ccc(/C=N/NC(=S)Nc3ccccc3)o2)c1,-3.7,1.0,10.2*,8.8,/
COc1ccccc1C(=O)NC(=Nc1nc2ccccc2o1)NC(=O)c1ccccc1OC,-7.3,3.9,13.3*,14.0*,0.684
O=C(C1=CC(c2coc3ccccc3c2=O)CC(OCCCCO)O1)N1CCOCC1 (stereo unspecified),/,/,/,/,0.674
CCCCCCCCCCCCCCCCn1cc[n+](CC(C)=O)c1,32.3,/,/,/,0.0635*
COc1cccc(C=NNC(=O)c2ccc(-c3ccccc3)cc2)c1O,/,/,/,/,0.725
COc1ccc(-n2c(Cc3cccn3C)nnc2SCC(=O)Nc2ccccc2)cc1,0.8,2.4,-1.6,7.0,0.772
COc1ccc2cc(C(c3nnnn3C3CCCC3)N3CCCCCC3)c3nnnn3c2c1 (stereo unspecified),-3.9,2.1,12.2*,9.2,0.776
O=C(C1=C[C@H](c2ccccc2)C[C@H](OCc2ccc(CO)cc2)O1)N1CCOCC1,-1.7,1.4,1.2,1.1,0.647*
O=C(NN=Cc1cccs1)c1cc(-c2ccc3ccccc3c2)n[nH]1,/,/,/,/,0.801
CC(=O)c1cc(Cl)ccc1OCC(=O)NC1CCCC1,1.8,4.9,/,/,0.684
C=CCCC(Cc1ccc(F)cc1)C(=O)OCCNC(=O)C(CC=C)CC(=O)N(CCO)Cc1ccccc1 (stereo unspecified),/,/,/,/,0.667
COC(=O)C(C)C1C[C@]1(C)C(NC(=O)OCc1ccccc1)c1ccccc1 (stereo partly specified),/,/,/,/,0.648

# Bioassay records deposited in PubChem by several laboratories.
